# Experimental data: PMC7862700, “An all-to-all approach to the identification of sequence-specific readers for epigenetic DNA modifications on cytosine”
# Key:
# Assay in all cases: DAPPL (digital affinity profiling via proximity ligation, sequencing); 10 mM Tris-HCl pH 7.5, 50 mM NaCl, 1 mM DTT, 4% glycerol, room temperature, 30 min; GST-TFs on glutathione beads, 16-mer random dsDNA library, 0.1% formaldehyde crosslink after washing; high values mean tight binding
# Settings in all cases: protein: recombinant; tags: N-terminal GST; dsDNA, one strand shown
# FLI1 = target: T1, FLI1 (Homo sapiens, UniProt Q01543 1-452)
# T1 sequence: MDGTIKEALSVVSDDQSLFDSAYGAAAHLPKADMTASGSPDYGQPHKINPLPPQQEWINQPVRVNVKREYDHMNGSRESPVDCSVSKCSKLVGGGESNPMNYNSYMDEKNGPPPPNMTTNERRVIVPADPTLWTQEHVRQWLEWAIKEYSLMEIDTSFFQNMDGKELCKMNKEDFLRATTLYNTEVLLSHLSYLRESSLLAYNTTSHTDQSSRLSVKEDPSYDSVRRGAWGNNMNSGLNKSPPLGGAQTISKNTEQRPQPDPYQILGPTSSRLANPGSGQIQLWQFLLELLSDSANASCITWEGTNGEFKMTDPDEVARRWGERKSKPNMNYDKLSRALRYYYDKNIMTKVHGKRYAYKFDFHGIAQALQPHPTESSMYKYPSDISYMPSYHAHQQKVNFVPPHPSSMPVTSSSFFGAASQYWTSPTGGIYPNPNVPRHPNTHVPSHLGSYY
# Outline: (§1)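 Human transcription factors carrying a GST fusion were produced in yeast, bound to glutathione beads, tagged with DNA barcodes and pooled together with a tag-only sample. Each pool was held with 200 nmole of a random double-stranded 16-mer DNA library in Tris/NaCl/DTT/glycerol buffer for 30 min at room temperature, then washed, crosslinked in 0.1% formaldehyde, proximity-ligated with BsaI/T4 ligase (1 h, 37 °C), PCR-amplified and sequenced on an Illumina NextSeq500. Binding signal is the read frequency of each hexamer for a given factor divided by its frequency in the tag-only sample.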
# ELK1 = target: T2, ELK1 (Homo sapiens, UniProt P19419 1-428)
# T2 sequence: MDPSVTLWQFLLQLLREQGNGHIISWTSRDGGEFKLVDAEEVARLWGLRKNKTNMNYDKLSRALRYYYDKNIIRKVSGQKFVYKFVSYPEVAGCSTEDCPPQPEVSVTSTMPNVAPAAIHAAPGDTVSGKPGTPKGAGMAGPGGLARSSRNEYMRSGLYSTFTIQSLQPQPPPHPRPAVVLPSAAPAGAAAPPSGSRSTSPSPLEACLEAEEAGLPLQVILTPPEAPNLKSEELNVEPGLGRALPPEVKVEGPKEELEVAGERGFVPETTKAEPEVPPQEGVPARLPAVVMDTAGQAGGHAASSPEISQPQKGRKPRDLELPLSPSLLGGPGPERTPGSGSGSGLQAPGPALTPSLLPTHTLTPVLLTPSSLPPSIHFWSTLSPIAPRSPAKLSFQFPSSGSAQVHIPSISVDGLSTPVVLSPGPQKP
# Outline: as §1
# ERG = target: T3, ERG (Homo sapiens, UniProt P11308 1-479)
# T3 sequence: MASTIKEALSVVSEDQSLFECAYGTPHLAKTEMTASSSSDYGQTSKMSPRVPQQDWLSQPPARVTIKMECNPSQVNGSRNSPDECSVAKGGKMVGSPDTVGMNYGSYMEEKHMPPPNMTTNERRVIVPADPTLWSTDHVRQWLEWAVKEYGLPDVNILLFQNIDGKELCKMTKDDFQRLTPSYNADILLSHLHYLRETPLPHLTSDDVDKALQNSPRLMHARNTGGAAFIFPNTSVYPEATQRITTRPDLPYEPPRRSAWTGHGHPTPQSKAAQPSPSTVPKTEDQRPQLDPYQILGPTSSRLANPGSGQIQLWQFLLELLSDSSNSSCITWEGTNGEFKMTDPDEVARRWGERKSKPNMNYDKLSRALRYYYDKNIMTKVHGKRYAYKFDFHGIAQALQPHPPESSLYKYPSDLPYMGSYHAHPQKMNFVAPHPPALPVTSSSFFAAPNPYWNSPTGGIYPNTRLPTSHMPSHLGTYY
# Outline: as §1
# ELF1 = ELF1 (Homo sapiens, UniProt P32519 1-619)
# Outline: as §1
# EHF = target: T4, EHF (Homo sapiens, UniProt Q9NZC4 1-300)
# T4 sequence: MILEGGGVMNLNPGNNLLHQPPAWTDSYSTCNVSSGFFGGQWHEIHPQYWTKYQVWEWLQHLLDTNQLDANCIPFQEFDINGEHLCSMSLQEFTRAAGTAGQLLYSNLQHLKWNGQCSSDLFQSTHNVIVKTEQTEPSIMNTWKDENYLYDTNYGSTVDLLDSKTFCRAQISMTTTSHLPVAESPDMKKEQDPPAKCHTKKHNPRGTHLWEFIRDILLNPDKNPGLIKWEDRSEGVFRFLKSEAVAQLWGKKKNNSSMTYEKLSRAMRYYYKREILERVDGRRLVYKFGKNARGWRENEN
# Outline: as §1
# ELK3 = target: T5, ELK3 (Homo sapiens, UniProt P41970 1-407)
# T5 sequence: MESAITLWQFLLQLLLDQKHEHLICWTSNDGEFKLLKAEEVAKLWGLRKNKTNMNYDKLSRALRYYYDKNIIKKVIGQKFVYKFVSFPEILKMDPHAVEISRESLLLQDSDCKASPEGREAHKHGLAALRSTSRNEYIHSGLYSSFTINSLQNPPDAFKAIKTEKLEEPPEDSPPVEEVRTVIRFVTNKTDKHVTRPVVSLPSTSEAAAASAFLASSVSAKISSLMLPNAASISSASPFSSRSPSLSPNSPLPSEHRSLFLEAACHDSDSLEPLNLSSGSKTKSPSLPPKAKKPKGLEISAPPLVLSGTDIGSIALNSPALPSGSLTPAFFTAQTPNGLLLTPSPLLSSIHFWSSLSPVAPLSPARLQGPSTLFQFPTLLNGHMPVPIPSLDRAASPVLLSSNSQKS
# Outline: as §1
# FEV = target: T6, FEV (Homo sapiens, UniProt Q99581 1-238)
# T6 sequence: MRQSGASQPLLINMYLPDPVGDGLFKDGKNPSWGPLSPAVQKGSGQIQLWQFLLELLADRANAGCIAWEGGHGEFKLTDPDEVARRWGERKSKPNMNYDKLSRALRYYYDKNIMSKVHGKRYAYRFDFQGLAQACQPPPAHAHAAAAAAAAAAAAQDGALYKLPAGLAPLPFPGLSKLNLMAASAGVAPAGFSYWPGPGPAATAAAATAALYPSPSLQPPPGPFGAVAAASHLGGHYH
# Outline: as §1
# ETV1 = ETV1 (Homo sapiens, UniProt P50549 1-477)
# Outline: as §1
# ERF = target: T7, ERF (Homo sapiens, UniProt P50548 1-548)
# T7 sequence: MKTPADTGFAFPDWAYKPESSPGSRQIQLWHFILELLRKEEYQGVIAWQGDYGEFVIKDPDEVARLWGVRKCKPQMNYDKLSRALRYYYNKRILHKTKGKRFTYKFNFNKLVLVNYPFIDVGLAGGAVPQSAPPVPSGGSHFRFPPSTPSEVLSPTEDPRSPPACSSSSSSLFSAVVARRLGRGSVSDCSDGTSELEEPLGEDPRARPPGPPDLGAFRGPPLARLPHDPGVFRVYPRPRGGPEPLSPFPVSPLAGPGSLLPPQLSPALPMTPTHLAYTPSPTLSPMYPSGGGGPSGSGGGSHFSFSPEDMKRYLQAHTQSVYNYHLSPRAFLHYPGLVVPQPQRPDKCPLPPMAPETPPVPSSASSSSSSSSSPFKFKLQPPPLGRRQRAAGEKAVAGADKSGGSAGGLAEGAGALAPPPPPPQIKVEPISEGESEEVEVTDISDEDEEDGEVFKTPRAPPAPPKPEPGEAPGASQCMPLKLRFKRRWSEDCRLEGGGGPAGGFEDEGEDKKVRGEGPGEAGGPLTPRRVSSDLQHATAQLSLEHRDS
# Outline: as §1
# ETV3L = target: T8, ETV3L (Homo sapiens, UniProt Q6ZN32 1-361)
# T8 sequence: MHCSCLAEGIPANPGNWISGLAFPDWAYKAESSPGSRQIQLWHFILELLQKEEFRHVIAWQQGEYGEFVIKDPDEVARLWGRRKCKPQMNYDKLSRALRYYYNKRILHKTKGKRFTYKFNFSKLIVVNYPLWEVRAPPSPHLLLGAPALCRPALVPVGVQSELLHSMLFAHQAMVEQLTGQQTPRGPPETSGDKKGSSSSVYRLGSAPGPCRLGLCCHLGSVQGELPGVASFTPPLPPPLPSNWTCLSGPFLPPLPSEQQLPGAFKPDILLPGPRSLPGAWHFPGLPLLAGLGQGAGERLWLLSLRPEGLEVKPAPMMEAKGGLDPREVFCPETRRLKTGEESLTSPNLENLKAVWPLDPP
# Outline: as §1
# ETS2 = target: T9, ETS2 (Homo sapiens, UniProt P15036 1-469)
# T9 sequence: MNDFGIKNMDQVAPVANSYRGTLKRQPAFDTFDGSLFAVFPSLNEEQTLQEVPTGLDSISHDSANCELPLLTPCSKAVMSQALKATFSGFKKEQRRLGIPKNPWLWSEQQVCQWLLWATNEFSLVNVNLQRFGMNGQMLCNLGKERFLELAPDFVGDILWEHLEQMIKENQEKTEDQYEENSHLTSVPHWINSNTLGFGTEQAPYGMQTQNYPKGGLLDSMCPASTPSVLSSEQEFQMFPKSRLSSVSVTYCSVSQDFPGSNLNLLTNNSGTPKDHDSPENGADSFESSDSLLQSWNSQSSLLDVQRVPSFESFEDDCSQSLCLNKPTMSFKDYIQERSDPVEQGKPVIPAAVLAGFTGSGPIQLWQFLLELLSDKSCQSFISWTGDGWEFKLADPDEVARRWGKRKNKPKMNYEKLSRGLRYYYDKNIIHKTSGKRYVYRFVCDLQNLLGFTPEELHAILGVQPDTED
# Outline: as §1
# ELF5 = target: T10, ELF5 (Homo sapiens, UniProt Q9UKW6-2 1-255)
# T10 sequence: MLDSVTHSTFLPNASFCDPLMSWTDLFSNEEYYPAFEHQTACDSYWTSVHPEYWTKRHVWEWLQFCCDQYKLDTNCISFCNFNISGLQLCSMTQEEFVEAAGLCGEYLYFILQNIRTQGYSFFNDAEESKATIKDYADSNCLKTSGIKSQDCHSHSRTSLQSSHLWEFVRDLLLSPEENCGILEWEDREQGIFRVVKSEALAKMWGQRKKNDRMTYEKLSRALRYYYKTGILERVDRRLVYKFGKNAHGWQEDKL
# Outline: as §1
# ETV3 = target: T11, ETV3 (Homo sapiens, UniProt P41162-2 1-143)
# T11 sequence: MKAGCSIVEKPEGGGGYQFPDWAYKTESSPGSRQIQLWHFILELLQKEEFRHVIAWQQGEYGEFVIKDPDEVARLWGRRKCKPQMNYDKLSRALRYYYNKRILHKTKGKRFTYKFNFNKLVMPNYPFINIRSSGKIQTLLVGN
# Outline: as §1
# ELF1, sequence (P32519 whole entry): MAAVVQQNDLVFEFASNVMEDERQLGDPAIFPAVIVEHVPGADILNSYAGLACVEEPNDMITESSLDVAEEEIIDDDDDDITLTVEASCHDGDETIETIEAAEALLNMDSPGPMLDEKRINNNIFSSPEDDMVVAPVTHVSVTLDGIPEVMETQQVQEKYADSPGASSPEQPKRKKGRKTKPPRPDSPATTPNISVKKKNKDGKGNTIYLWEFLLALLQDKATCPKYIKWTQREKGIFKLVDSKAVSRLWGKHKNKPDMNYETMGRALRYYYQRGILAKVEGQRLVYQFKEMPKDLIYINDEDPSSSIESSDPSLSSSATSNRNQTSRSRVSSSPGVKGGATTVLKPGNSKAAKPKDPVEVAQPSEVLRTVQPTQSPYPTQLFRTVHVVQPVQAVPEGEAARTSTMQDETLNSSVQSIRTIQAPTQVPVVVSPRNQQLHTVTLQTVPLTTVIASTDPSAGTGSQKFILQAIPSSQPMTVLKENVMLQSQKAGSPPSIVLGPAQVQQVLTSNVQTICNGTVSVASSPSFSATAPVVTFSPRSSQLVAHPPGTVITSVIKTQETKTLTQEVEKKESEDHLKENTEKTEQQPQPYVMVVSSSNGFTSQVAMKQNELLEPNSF
# ETV1, sequence (P50549 whole entry): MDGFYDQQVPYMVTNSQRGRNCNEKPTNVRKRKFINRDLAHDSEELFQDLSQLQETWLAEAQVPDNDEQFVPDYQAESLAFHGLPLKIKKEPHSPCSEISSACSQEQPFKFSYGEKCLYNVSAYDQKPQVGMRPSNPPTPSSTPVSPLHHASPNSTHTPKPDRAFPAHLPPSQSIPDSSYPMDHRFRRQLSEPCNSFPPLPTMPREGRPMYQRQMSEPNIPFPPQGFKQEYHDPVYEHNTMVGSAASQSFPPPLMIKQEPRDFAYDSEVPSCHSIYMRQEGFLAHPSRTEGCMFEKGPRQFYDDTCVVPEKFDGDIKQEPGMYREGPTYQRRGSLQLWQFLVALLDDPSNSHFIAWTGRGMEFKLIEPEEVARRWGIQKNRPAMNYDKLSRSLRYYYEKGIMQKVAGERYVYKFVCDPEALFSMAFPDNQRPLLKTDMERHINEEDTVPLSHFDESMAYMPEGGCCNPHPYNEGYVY
sequence,measurement,setting,value
CGCACA,binding signal,FLI1,"1.01 fold enrichment (6-mer frequency, TF over GST control)"
same,binding signal,ELK1,"1.08 fold enrichment (6-mer frequency, TF over GST control)"
same,binding signal,ERG,"1.02 fold enrichment (6-mer frequency, TF over GST control)"
same,binding signal,ELF1,"1.05 fold enrichment (6-mer frequency, TF over GST control)"
same,binding signal,EHF,"1.03 fold enrichment (6-mer frequency, TF over GST control)"
same,binding signal,ELK3,"1.02 fold enrichment (6-mer frequency, TF over GST control)"
same,binding signal,FEV,"1.02 fold enrichment (6-mer frequency, TF over GST control)"
same,binding signal,ETV1,"1.01 fold enrichment (6-mer frequency, TF over GST control)"
same,binding signal,ERF,"1.07 fold enrichment (6-mer frequency, TF over GST control)"
same,binding signal,ETV3L,"1.04 fold enrichment (6-mer frequency, TF over GST control)"
same,binding signal,ETS2,"1.04 fold enrichment (6-mer frequency, TF over GST control)"
same,binding signal,ELF5,"1.04 fold enrichment (6-mer frequency, TF over GST control)"
same,binding signal,ETV3,"1.03 fold enrichment (6-mer frequency, TF over GST control)"
